Potency and affinity values are given separately.
Experiments:
Staphylococcus aureus = settings: Concentration 32 ug.mL-1; ASSAY_TEST Inhibition of Bacterial Growth; detection method Absorption (OD600); MEDIA CAMHB; plate type 384well; NBS; CORNING #3640; time 18 hr
Escherichia coli = settings: Concentration 32 ug.mL-1; ASSAY_TEST Inhibition of Bacterial Growth; detection method Absorption (OD600); MEDIA CAMHB; plate type 384well; NBS; CORNING #3640; time 18 hr

SMILES | Inhibition (Staphylococcus aureus) [%] | Inhibition (Escherichia coli) [%]
COc1ccc(C2c3c(ccc4ccccc34)OC(=NBr)C2(Br)C#N)cc1OC (stereo not given) | 13.88 | -20.35
CC1=N/C(=C(\C)c2ccccc2)C(=O)O1 | -1.19 | 0.61
CCOC(=O)c1c[nH]c2ccc(OCc3ccccc3)cc12 | 5.22 | 6.31
C#CCN(C)Cc1cc2cc(OCc3ccccc3)ccc2n1C.O=C(O)C(=O)O | 41.66 | -11.51
CSC1=NC2(CC2c2ccccc2)C(=O)N1 (stereo not given) | 10.34 | 2.43
Cc1cc(Br)cc(C)c1NC=C(C#N)C#N | 7.73 | 12.6
CC(C)NNC(=O)Cc1c[nH]c2ccccc12 | 11.42 | 9.11
Cc1nc2c3cnn(-c4ccccc4)c3ncn2n1 | 15.5 | 11.4
CC(=O)Nc1n[nH]c2nc(N)c(C#N)c(-c3ccccc3)c12 | 38.27 | 1.16
Cn1c(CNNC(=O)Cc2cccc3ccccc23)cc2ccccc21 | -5.85 | -4.9
O=C(Cc1c[nH]c2ccccc12)NNCCc1ccccc1 | 4.22 | 5.19
CCOc1nc2nc(CCc3ccccc3)ccc2c(-c2ccccc2)c1C#N | 14.64 | -39.9
CCC(Cc1ccccc1)NNC(=O)c1cc2ccccc2[nH]1 (stereo not given) | -3.17 | -1.51
COc1ccc2c(c1)cc(CO)n2C | 3.66 | 11.03
C#CCNc1nc(NC2CCN(Cc3ccccc3)CC2)c(C#N)cc1C#N.Cl | -1.55 | -6.24

Reference: ChEMBL document CHEMBL4513135, “CO-ADD screening of IQOG CSIS (Spain) compounds”
